Screening data deposited in PubChem BioAssay by several laboratories.
14-3-3 Bad inh = disrupts binding of bovine 14-3-3 zeta to phospho-Bad peptide; P63103; TR-FRET 14-3-3zeta/Dy647-pBad peptide displacement, 1 h; inhibition, % at 21.7 µM; 0.71% of 220,000 active; AID 781;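 active means inhibition above about 70%, limit read from the data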;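 further: 0% = full 14-3-3 plus peptide FRET controls and 100% = background without 14-3-3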
eIF4E 4G PPI = inhibitors of eIF4E and eIF4G interaction in translation initiation; P63073+Q04637; TR-FRET eIF4E-eIF4GI(517-606) binding, 2 h; inhibition, % at 21.7 µM; 0.37% of 220,000 active;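 active means inhibition above about 30%, limit read from the data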;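 further: 0% = full FRET control wells and 100% = background wells lacking eIF4GI fragment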
Hck-Nef inh = blocks Nef-activated human Hck kinase; P08631; Recombinant Hck-YEEI plus Nef, Z-Lyte FRET kinase assay; inhibition, % at 20 µM; 0.68% of 220,000 active; AID 463187;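 active means Hck-Nef kinase inhibition above about 50%, limit read from the data; inactive means inhibition below that limit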;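 further: 0% = DMSO with Hck plus Nef and 100% = Hck alone without Nef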
Mcl1 Noxa PPI = disrupts binding of human Mcl-1 to Noxa peptide. inhibition, % at 21.7 µM. 1.5% of 220,000 active. Q07820. TR-FRET Mcl-1/Noxa peptide binding, 2 h;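 active means compounds that cut the protein-peptide binding signal by more than 50% relative to plate controls in a single-dose test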;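 further: His-tagged Mcl-1 with rhodamine Noxa BH3 peptide and terbium anti-His antibody; 0% = Mcl-1 plus Noxa peptide wells and 100% = peptide-only wells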
Mcl1-Bid inh = Mcl-1/Bid interaction inhibition. Q07820. TR-FRET Mcl-1/Bid-Dy647 peptide binding, 1536-well. inhibition, % at 21.7 µM. 0.97% of 220,000 active;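 active means compounds that cut the binding signal by more than half at the single screening dose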;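 further: His-tagged Mcl-1 with europium anti-His antibody binding Bid BH3 peptide; 0% = Mcl-1 plus peptide wells and 100% = peptide-only wells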
Mcl-1 Bim block = human Bim-Mcl-1 interaction inhibition; Q07820; Bead-based flow cytometry, Bim peptide-Mcl-1 binding; inhibition, % at 10 µM; 0.1% of 190,000 active; in the data active means inhibition above about 40%;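 further: 0% = no compound tracer wells and 100% = peptide blocker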
The depositor's hits bear a star. A selection: hits, their analogues and other compounds. The true share with any hit is near 3.5%.

What do the screens show for `O=C(CSc1nc2ccccc2n1S(=O)(=O)c1ccccc1)N1CCCC1`?
14-3-3 Bad inh: -2.7; eIF4E 4G PPI: 0.9; Hck-Nef inh: 4.8; Mcl1 Noxa PPI: -8.4; Mcl1-Bid inh: -0.7; Mcl-1 Bim block: -6.0

What do the screens show for `S=C(c1ccc2c(c1)OCO2)N1CCOCC1`?
14-3-3 Bad inh: -0.8; eIF4E 4G PPI: -8.1; Hck-Nef inh: -0.1; Mcl1 Noxa PPI: 1.2; Mcl1-Bid inh: -49.9

Results for CC1CCOC(c2coc3ccccc3c2=O)O1 (stereo unspecified) ?
14-3-3 Bad inh: 7.5; eIF4E 4G PPI: -1.4; Hck-Nef inh: 4.9; Mcl1 Noxa PPI: 18.0; Mcl1-Bid inh: -10.9; Mcl-1 Bim block: 14.0

How did CCN(c1ccccc1)S(=O)(=O)c1ccc(Cl)c(NC(=O)COC(=O)c2ccc(O)cc2)c1 do in these assays?
14-3-3 Bad inh: 12.9; eIF4E 4G PPI: -1.1; Hck-Nef inh: -0.8; Mcl1 Noxa PPI: -192.3; Mcl1-Bid inh: 25.0; Mcl-1 Bim block: 0.0

How did Cc1cc(C)nc(N/N=C/C2=C(N3CCOCC3)C(=C/c3ccccc3)/CC2)n1 do in these assays?
14-3-3 Bad inh: -0.9; eIF4E 4G PPI: -2.7; Hck-Nef inh: 0.9; Mcl1 Noxa PPI: 52.8*; Mcl1-Bid inh: -21.4; Mcl-1 Bim block: -3.0

Results for CC(=O)c1sc(-c2ccc(F)cc2F)nc1C ?
14-3-3 Bad inh: -1.2; eIF4E 4G PPI: -0.1; Hck-Nef inh: 5.9; Mcl1 Noxa PPI: -27.9; Mcl1-Bid inh: -6.5

What do the screens show for `COc1ccc2c(C)cc(SCC(=O)Nc3ccc(Cl)cn3)nc2c1`?
14-3-3 Bad inh: -18.6; eIF4E 4G PPI: 2.1; Hck-Nef inh: 4.9; Mcl1 Noxa PPI: -12.0; Mcl1-Bid inh: -28.7; Mcl-1 Bim block: 0.0

What do the screens show for `Nc1cc2sc(-c3ccc(C(=O)O)cc3)nc2cc1Cl`?
14-3-3 Bad inh: 2.0; eIF4E 4G PPI: 4.5; Hck-Nef inh: 10.2; Mcl1 Noxa PPI: 43.0; Mcl1-Bid inh: -49.2; Mcl-1 Bim block: -8.0

Results for CC1CCCC(NC(=O)C2CCC(CNc3c(N4CCCC4)c(=O)c3=O)CC2)C1C (stereo unspecified) ?
14-3-3 Bad inh: -3.6; eIF4E 4G PPI: -11.7; Hck-Nef inh: 25.7; Mcl1 Noxa PPI: -4.9; Mcl1-Bid inh: -39.4

Results for CC1(c2cccc3ccccc23)NC(=O)N(CC(=O)NC2CCS(=O)(=O)C2)C1=O (stereo unspecified) ?
14-3-3 Bad inh: -6.7; eIF4E 4G PPI: 3.9; Hck-Nef inh: 2.6; Mcl1 Noxa PPI: 15.7; Mcl1-Bid inh: 97.7*; Mcl-1 Bim block: -4.0

Results for N/C(=N\OC(=O)CC1CCCCC1)c1ccncc1 ?
14-3-3 Bad inh: 2.7; eIF4E 4G PPI: 1.0; Hck-Nef inh: 15.6; Mcl1 Noxa PPI: 0.9; Mcl1-Bid inh: 1.9; Mcl-1 Bim block: 11.0

How did Nc1ccc(O)c(-c2nc3ccccc3s2)c1 do in these assays?
14-3-3 Bad inh: 10.0; eIF4E 4G PPI: 0.0; Hck-Nef inh: 6.0; Mcl1 Noxa PPI: 71.4*; Mcl1-Bid inh: -64.6; Mcl-1 Bim block: -3.0

What do the screens show for `COC(=O)c1ccccc1S(=O)(=O)N1CCn2cccc2C1C` (stereo unspecified)?
14-3-3 Bad inh: 5.0; eIF4E 4G PPI: -3.4; Hck-Nef inh: 18.8; Mcl1 Noxa PPI: 21.6; Mcl1-Bid inh: 69.3*; Mcl-1 Bim block: 6.0

What do the screens show for `COc1ccc(-n2c(SCC3CNC(=O)O3)nnc2-c2ccc(Cl)cc2)cc1` (stereo unspecified)?
14-3-3 Bad inh: -11.9; eIF4E 4G PPI: 2.2; Hck-Nef inh: 7.3; Mcl1 Noxa PPI: -11.0; Mcl1-Bid inh: -13.7; Mcl-1 Bim block: -3.0

What do the screens show for `O=C(NNC(=S)NC(=O)c1sc2ccccc2c1Cl)c1ccc(Cl)cc1`?
14-3-3 Bad inh: -5.7; eIF4E 4G PPI: 7.1; Hck-Nef inh: 14.2; Mcl1 Noxa PPI: 53.4*; Mcl1-Bid inh: 39.6; Mcl-1 Bim block: -4.0

What do the screens show for `COc1ccc(N2CCC(CNC(=O)Nc3ccccc3)C2)cc1` (stereo unspecified)?
14-3-3 Bad inh: -0.9; eIF4E 4G PPI: 8.8; Hck-Nef inh: -2.1; Mcl1 Noxa PPI: 82.2*; Mcl1-Bid inh: -43.9; Mcl-1 Bim block: -5.0

Results for COc1ccc(CCNC(=O)CCNS(=O)(=O)c2ccc3c(c2)CCN3C(C)=O)cc1OC ?
14-3-3 Bad inh: -6.2; eIF4E 4G PPI: 0.5; Hck-Nef inh: -8.7; Mcl1 Noxa PPI: -7.1; Mcl1-Bid inh: 57.6*; Mcl-1 Bim block: -3.0

Results for COc1cc(/C=N/n2c(=S)[nH]nc(C)c2=O)cc([N+](=O)[O-])c1O ?
14-3-3 Bad inh: -15.3; eIF4E 4G PPI: -1.6; Hck-Nef inh: -22.7; Mcl1 Noxa PPI: 10.6; Mcl1-Bid inh: -40.4; Mcl-1 Bim block: 0.0

What do the screens show for `CCOC(=O)c1cc(NC(=O)Nc2nccs2)c(C)nc1C`?
14-3-3 Bad inh: -4.8; eIF4E 4G PPI: 18.7; Hck-Nef inh: 5.4; Mcl1 Noxa PPI: -3.3; Mcl1-Bid inh: -18.3; Mcl-1 Bim block: -2.0

How did COc1cccc2sc(/N=C/N(C)C)nc12 do in these assays?
14-3-3 Bad inh: 13.5; eIF4E 4G PPI: 11.9; Hck-Nef inh: -10.3; Mcl1 Noxa PPI: 26.0; Mcl1-Bid inh: 55.6*

Results for O=C(Nc1ccc(N2CCOCC2)cc1)Nc1ccc2nc(-c3ccco3)c(-c3ccco3)nc2c1 ?
14-3-3 Bad inh: 4.5; eIF4E 4G PPI: -15.4; Hck-Nef inh: 9.6; Mcl1 Noxa PPI: 102.1*; Mcl1-Bid inh: 42.5; Mcl-1 Bim block: 7.0

How did COC(=O)C(CC(C)C)NC(=O)c1ccc(F)cc1 (stereo unspecified) do in these assays?
14-3-3 Bad inh: 7.4; eIF4E 4G PPI: 4.7; Hck-Nef inh: 2.6; Mcl1 Noxa PPI: -8.4; Mcl1-Bid inh: 98.1*; Mcl-1 Bim block: -2.0

What do the screens show for `COc1ccc(OC)c(CNc2ccc(F)c(Cl)c2)c1`?
14-3-3 Bad inh: 79.4*; eIF4E 4G PPI: 15.1; Hck-Nef inh: -0.2; Mcl1 Noxa PPI: 26.1; Mcl1-Bid inh: -9.5; Mcl-1 Bim block: -1.0

How did C=CCC(C)(NCc1ccccc1)c1ccco1 (stereo unspecified) do in these assays?
14-3-3 Bad inh: 72.5*; eIF4E 4G PPI: 8.4; Hck-Nef inh: -0.3; Mcl1 Noxa PPI: 4.5; Mcl1-Bid inh: 22.9; Mcl-1 Bim block: 2.0

Results for COC(=O)C1SCC2C(=O)N(Cc3ccccc3)CC(=O)N21 (stereo unspecified) ?
14-3-3 Bad inh: 13.1; eIF4E 4G PPI: -1.8; Hck-Nef inh: 4.3; Mcl1 Noxa PPI: 1.6; Mcl1-Bid inh: 4.1; Mcl-1 Bim block: -1.0

Results for Cc1ccc(S(=O)(=O)N2CCOCC2)cc1NC(=O)CN1CCN(c2ccc(O)cc2)CC1 ?
14-3-3 Bad inh: -18.1; eIF4E 4G PPI: 12.9; Hck-Nef inh: 0.8; Mcl1 Noxa PPI: 51.9*; Mcl1-Bid inh: -156.5; Mcl-1 Bim block: -1.0

What do the screens show for `O=C(Cn1cc([N+](=O)[O-])cn1)Nc1cccnc1`?
14-3-3 Bad inh: -15.7; eIF4E 4G PPI: -1.3; Hck-Nef inh: 22.9; Mcl1 Noxa PPI: 5.5; Mcl1-Bid inh: -16.0; Mcl-1 Bim block: -1.0
